From PubChem BioAssay AID1159580 (chemical genetic matrix, 2015)
Hit rate of the full screen: of about 5,500 compounds, about 2,000 (36%) were called active. Another 18% or so got no clear call; they are omitted. Cut-off read from the data, not from the text of the source: active = normalized growth mostly below about 0.91 (no sharp cut-off); inconclusive = no clear call, values can overlap the other calls; inactive = mostly above about 0.92. Some of the results follow.

Experiment: chemical genetic growth profiling, strain panel (AID 1159580);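 note: tested at 20 µM; growth read once vehicle control cultures reached saturation at 30 °C; 1 = growth at the plate median or of vehicle wells; lower values mean less growth of the strain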
Details: growth OD
[1] = S. cerevisiae deletion strains, locus YAL040C, strain CLN3, active compounds read low
[2] = S. cerevisiae deletion strains, locus YER002W, strain NOP16, active compounds read low
[3] = S. cerevisiae deletion strains, locus YGR078C, strain PAC10, active compounds read low
[4] = S. cerevisiae deletion strains, locus YGR229C, strain SMI1, active compounds read low
[5] = S. cerevisiae deletion strains, locus YMR263W, strain SAP30, active compounds read low
[6] = S. cerevisiae deletion strains, locus YNL128W, strain TEP1, active compounds read low
[7] = S. cerevisiae deletion strains, locus YNL153C, strain GIM3, active compounds read low
[8] = S. cerevisiae deletion strains, locus YNL175C, strain NOP13, active compounds read low
[9] = S. cerevisiae deletion strains, locus YNL197C, strain WHI3, active compounds read low
[10] = S. cerevisiae deletion strains, locus YNL224C, strain SQS1, active compounds read low
[11] = S. cerevisiae deletion strains, locus YNL322C, strain KRE1, active compounds read low
[12] = S. cerevisiae deletion strains, locus YOR083W, strain WHI5 (second series), active compounds read low
[13] = S. cerevisiae deletion strains, locus YCL061C, strain MRC1 (second series), active compounds read low
[14] = S. cerevisiae deletion strains, locus YDR363W, strain ESC2, active compounds read low
[15] = S. cerevisiae deletion strains, locus YMR307W, strain GAS1, active compounds read low
[16] = S. cerevisiae deletion strains, locus YPL055C, strain LGE1, active compounds read low
[17] = S. cerevisiae deletion strains, locus YPL241C, strain CIN2, active compounds read low
[18] = S. cerevisiae deletion strains, locus YAL013W, strain DEP1, active compounds read low
[19] = S. cerevisiae deletion strains, locus YDR150W, strain NUM1, active compounds read low
[20] = S. cerevisiae deletion strains, locus YJR075W, strain HOC1, active compounds read low
[21] = S. cerevisiae deletion strains, locus YDL101C, strain DUN1, active compounds read low
[22] = S. cerevisiae deletion strains, locus YHR030C, strain SLT2, active compounds read low

Measured: normalized growth

NC(N)=NCCC[C@H](N)C(=O)O
inactive: [1] 1.09 | [2] 1.01 | [3] 0.987 | [4] 0.98 | [5] 1.01 | [6] 0.986 | [7] 1.01 | [8] 0.981 | [9] 0.989 | [10] 0.999 | [11] 0.984 | [12] 0.975

CCCCC#Cc1nc(N)c2ncn([C@@H]3O[C@H](C(=O)NCC)[C@@H](O)[C@H]3O)c2n1
inactive: [1] 0.949 | [13] 0.996 | [14] 1 | [2] 1 | [5] 0.996 | [15] 1.01 | [7] 1.19 | [8] 0.98 | [9] 0.982 | [10] 1.01 | [12] 0.982 | [16] 0.991 | [17] 0.994

COc1nc(C)nc(Cl)c1NC1=NCCN1
inactive: [18] 1.01 | [1] 0.999 | [13] 0.999 | [19] 0.996 | [14] 1.01 | [2] 0.987 | [4] 1.01 | [20] 0.99 | [5] 0.998 | [15] 1.01 | [6] 1.01 | [8] 1 | [9] 1 | [10] 1.01 | [12] 1.01 | [16] 0.998 | [17] 0.997

Cc1c(C(=S)Nc2ccccc2)sc2ccccc12
inactive: S. cerevisiae deletion strains, locus YAR019C, strain CDC15, active compounds read low 0.943 | S. cerevisiae deletion strains, locus YBL105C, strain PKC1, active compounds read low 0.958 | S. cerevisiae deletion strains, locus YBR135W, strain CKS1, active compounds read low 0.935 | S. cerevisiae deletion strains, locus YBR136W, strain MEC1, active compounds read low 0.947 | S. cerevisiae deletion strains, locus YBR160W, strain CDC28, active compounds read low 0.948 | S. cerevisiae deletion strains, locus YDL017W, strain CDC7, active compounds read low 0.964 | S. cerevisiae deletion strains, locus YDL028C, strain MPS1, active compounds read low 0.953 | [21] 0.961 | S. cerevisiae deletion strains, locus YDL108W, strain KIN28, active compounds read low 0.946 | S. cerevisiae deletion strains, locus YDL132W, strain cdc53, active compounds read low 0.967 | S. cerevisiae deletion strains, locus YDL214C, strain PRR2, active compounds read low 0.881 | S. cerevisiae deletion strains, locus YDR052C, strain DBF4, active compounds read low 0.959 | S. cerevisiae deletion strains, locus YDR054C, strain cdc34, active compounds read low 0.938 | S. cerevisiae deletion strains, locus YDR226W, strain ADK1, active compounds read low 0.941 | S. cerevisiae deletion strains, locus YDR477W, strain SNF1, active compounds read low 0.887 | S. cerevisiae deletion strains, locus YER123W, strain YCK3, active compounds read low 0.882 | S. cerevisiae deletion strains, locus YER133W, strain GLC7, active compounds read low 0.865 | S. cerevisiae deletion strains, locus YFL009W, strain cdc4, active compounds read low 0.943 | S. cerevisiae deletion strains, locus YFL029C, strain CAK1, active compounds read low 0.941 | S. cerevisiae deletion strains, locus YFR003C, strain YPI1, active compounds read low 0.949 | S. cerevisiae deletion strains, locus YFR019W, strain FAB1, active compounds read low 0.948 | S. cerevisiae deletion strains, locus YFR028C, strain CDC14, active compounds read low 0.969 | S. cerevisiae deletion strains, locus YGR040W, strain KSS1, active compounds read low 0.867 | S. cerevisiae deletion strains, locus YGR052W, strain FMP48, active compounds read low 0.968 | S. cerevisiae deletion strains, locus YGR092W, strain DBF2, active compounds read low 0.728 | S. cerevisiae deletion strains, locus YHR079C, strain IRE1, active compounds read low 0.816 | S. cerevisiae deletion strains, locus YHR082C, strain KSP1, active compounds read low 0.863 | S. cerevisiae deletion strains, locus YHR205W, strain SCH9, active compounds read low 0.861 | S. cerevisiae deletion strains, locus YIL147C, strain SLN1, active compounds read low 0.951 | S. cerevisiae deletion strains, locus YJL095W, strain BCK1, active compounds read low 0.886 | S. cerevisiae deletion strains, locus YJL128C, strain PBS2, active compounds read low 0.95 | S. cerevisiae deletion strains, locus YJL157C, strain FAR1, active compounds read low 0.863 | S. cerevisiae deletion strains, locus YJR016C, strain ILV3, active compounds read low 0.946 | S. cerevisiae deletion strains, locus YJR066W, strain TOR1 (second series), active compounds read low 0.818 | S. cerevisiae deletion strains, locus YJR066W, strain TOR1, active compounds read low 0.899 | S. cerevisiae deletion strains, locus YKL048C, strain ELM1, active compounds read low 0.933 | S. cerevisiae deletion strains, locus YKL067W, strain YNK1, active compounds read low 0.884 | S. cerevisiae deletion strains, locus YKL101W, strain HSL1, active compounds read low 0.917 | S. cerevisiae deletion strains, locus YKL193C, strain SDS22, active compounds read low 0.94 | S. cerevisiae deletion strains, locus YKL203C, strain TOR2, active compounds read low 0.925 | S. cerevisiae deletion strains, locus YLR113W, strain HOG1, active compounds read low 0.915 | S. cerevisiae deletion strains, locus YLR133W, strain CKI1, active compounds read low 0.888 | S. cerevisiae deletion strains, locus YLR403W, strain SFP1, active compounds read low 0.81 | S. cerevisiae deletion strains, locus YML070W, strain DAK1, active compounds read low 0.865 | S. cerevisiae deletion strains, locus YMR001C, strain CDC5, active compounds read low 0.938 | S. cerevisiae deletion strains, locus YMR205C, strain PFK2 (second series), active compounds read low 0.879 | S. cerevisiae deletion strains, locus YMR277W, strain FCP1, active compounds read low 0.939 | S. cerevisiae deletion strains, locus YNL006W, strain LST8, active compounds read low 0.951 | S. cerevisiae deletion strains, locus YNL020C, strain ARK1, active compounds read low 0.875 | S. cerevisiae deletion strains, locus YNL161W, strain CBK1, active compounds read low 0.954 | S. cerevisiae deletion strains, locus YNL183C, strain NPR1, active compounds read low 0.863 | S. cerevisiae deletion strains, locus YNL207W, strain RIO2, active compounds read low 0.946 | S. cerevisiae deletion strains, locus YNL222W, strain SSU72, active compounds read low 0.941 | S. cerevisiae deletion strains, locus YNL307C, strain MCK1 (second series), active compounds read low 0.842 | S. cerevisiae deletion strains, locus YOL078W, strain AVO1, active compounds read low 0.934 | S. cerevisiae deletion strains, locus YOL136C, strain PFK27, active compounds read low 0.859 | S. cerevisiae deletion strains, locus YOR061W, strain CKA2, active compounds read low 0.854 | S. cerevisiae deletion strains, locus YOR119C, strain RIO1, active compounds read low 0.965 | S. cerevisiae deletion strains, locus YOR231W, strain MKK1, active compounds read low 0.879 | S. cerevisiae deletion strains, locus YOR329C, strain SCD5, active compounds read low 0.958 | S. cerevisiae deletion strains, locus YPL031C, strain PHO85, active compounds read low 0.862 | S. cerevisiae deletion strains, locus YPL153C, strain RAD53, active compounds read low 0.847 | S. cerevisiae deletion strains, locus YPL204W, strain HRR25, active compounds read low 0.828 | S. cerevisiae deletion strains, locus YPL209C, strain IPL1, active compounds read low 0.95 | S. cerevisiae deletion strains, locus YPL256C, strain CLN2, active compounds read low 0.899 | S. cerevisiae deletion strains, locus YPR025C, strain CCL1, active compounds read low 0.945 | S. cerevisiae deletion strains, locus YPR106W, strain ISR1, active compounds read low 0.951 | S. cerevisiae deletion strains, locus YPR111W, strain DBF20, active compounds read low 0.99 | S. cerevisiae deletion strains, strain NNK1, active compounds read low 0.949 | S. cerevisiae deletion strains, strain TSCII, active compounds read low 0.941
active: [22] 0.809

CC(=O)c1cnn(-c2ccccc2)c1C
inactive: [18] 0.979 | S. cerevisiae deletion strains, locus YBR229C, strain ROT2, active compounds read low 0.984 | S. cerevisiae deletion strains, locus YCL061C, strain MRC1, active compounds read low 0.992 | [21] 0.985 | S. cerevisiae deletion strains, locus YDL134C, strain PPH21, active compounds read low 1.01 | [19] 0.925 | S. cerevisiae deletion strains, locus YEL061C, strain CIN8, active compounds read low 1 | [3] 0.995 | [22] 0.945 | S. cerevisiae deletion strains, locus YHR087W, strain rtc3, active compounds read low 0.99 | S. cerevisiae deletion strains, locus YJR043C, strain POL32, active compounds read low 0.994 | [20] 1 | S. cerevisiae deletion strains, locus YLR039C, strain RIC1, active compounds read low 1 | S. cerevisiae deletion strains, locus YLR058C, strain SHM2 (second series), active compounds read low 0.998 | S. cerevisiae deletion strains, locus YLR085C, strain ARP6, active compounds read low 0.963 | S. cerevisiae deletion strains, locus YLR262C, strain YPT6, active compounds read low 1.01 | S. cerevisiae deletion strains, locus YML094W, strain GIM5, active compounds read low 0.948 | S. cerevisiae deletion strains, locus YMR219W, strain ESC1, active compounds read low 0.997 | [5] 0.922 | [15] 0.957 | [7] 0.981 | S. cerevisiae deletion strains, locus YNL298W, strain CLA4 (second series), active compounds read low 1 | [11] 0.997 | S. cerevisiae deletion strains, locus YNR030W, strain Alg12, active compounds read low 1 | S. cerevisiae deletion strains, locus YOL006C, strain TOP1, active compounds read low 0.983 | [16] 0.848 | [17] 0.984 | S. cerevisiae deletion strains, locus YPR135W, strain CTF4, active compounds read low 0.944 | S. cerevisiae strains, strain wild type, active compounds read low 0.997
